SMILES strings stand for the structures. About 83,000 compounds went through this panel and 20% of them were active in at least one assay; those are over-represented in the sample as a whole.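 Cell lines were cultured in 96-well plates, exposed to a single compound concentration, and assessed for percent growth 48 hours later.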 The source made the active and inactive calls. The calls were made as follows: active = growth percent below 10; inactive = the rest.

Our source for the growth values is PubChem BioAssay (NCI).

Test systems include T-47D breast; BT-549 breast; MDA-MB-435 melanoma; SW-620 colon; MCF7 breast; HCT-116 colon; KM12 colon; MDA-MB-468 breast.
Holding throughout (assay): NCI-60 one-dose screen, 48 h (100 = growth as untreated, 0 = no growth, -100 = all killed)
What all share (settings): 10 µM

Regarding `Nc1nc(Nc2ccc(Cl)cc2)n(Cc2cccc(Br)c2)n1`, the growth was 15.1% (inactive) with T-47D breast; -51.4% (active) in the test with BT-549 breast; -64.9% (active) in the test with MDA-MB-435 melanoma; -16.5% (active) in the test with SW-620 colon; -31.6% (active) with MCF7 breast; -57.7% (active) with HCT-116 colon. In addition, the growth was -0.172% (active) with KM12 colon and -46.5% (active) in the test on MDA-MB-468 breast.
As to `CN1CCN(c2ccc(Nc3nc(NCCNC(=O)c4ccc(C(F)(F)F)cc4)c4sccc4n3)cc2)CC1`, the growth is -6.48% (active) with T-47D breast; -13.9% (active) with BT-549 breast; -95.2% (active) in the test on MDA-MB-435 melanoma; 4.68% (active) in the test on SW-620 colon; -44.4% (active) with MCF7 breast; 15.2% (inactive) with HCT-116 colon. For the same compound, the results for the growth in the test with KM12 colon and with MDA-MB-468 breast were 31.4% (inactive) and 5.65% (active), respectively.
For the compound `Cc1ccc(/C=C(\C#N)n2nnc3c(F)cccc32)cc1`, the growth in the test with T-47D breast was 24.5% (inactive); in the test on BT-549 breast, -13.4% (active); with MDA-MB-435 melanoma, 8.1% (active); in the test on SW-620 colon, 14% (inactive); with MCF7 breast, 8.62% (active); in the test with HCT-116 colon, 27% (inactive). For the same compound, the growth in the test with KM12 colon is -1.08% (active); with MDA-MB-468 breast it was 37.8% (inactive).
For the compound `O=c1[nH]c2ccc(Cl)cc2cc1CSc1ccc(Nc2nccc(-c3ccc4ccccc4c3)n2)cc1`, the growth in the test on T-47D breast is 100% (inactive); in the test on BT-549 breast, 83.4% (inactive); in the test on MDA-MB-435 melanoma it was 84.7% (inactive); in the test on SW-620 colon, 17.6% (inactive); in the test with MCF7 breast it was 29.2% (inactive); with HCT-116 colon it was 55% (inactive). Besides, the growth with KM12 colon was 53% (inactive); in the test with MDA-MB-468 breast, 15.2% (inactive).
On to `Cc1ccc(-c2ccc(SCC(=O)Nc3ccc(S(N)(=O)=O)cc3Br)nn2)cc1`, for which the growth in the test with T-47D breast was 35.2% (inactive); with BT-549 breast, 14.2% (inactive); in the test with MDA-MB-435 melanoma, 61.9% (inactive); in the test with SW-620 colon, 60% (inactive); in the test with MCF7 breast it was 32.4% (inactive); in the test with HCT-116 colon it was -7.84% (active). Further, the growth with KM12 colon is 38.3% (inactive); with MDA-MB-468 breast, -21.3% (active).
With `COc1ccc(C(=O)CSc2nnc(-c3c[nH]c4ccccc34)n2-c2ccccc2)cc1`, the growth in the test with T-47D breast was 56.7% (inactive); in the test with BT-549 breast it was 24.7% (inactive); in the test on MDA-MB-435 melanoma, 69.1% (inactive); in the test with SW-620 colon it was 86.3% (inactive); in the test on MCF7 breast it was 45.6% (inactive); in the test on HCT-116 colon it was 52.5% (inactive). Further, the growth is 88.1% (inactive) with KM12 colon and 59.8% (inactive) in the test on MDA-MB-468 breast.
